# Experimental data from PubChem BioAssay (NCI).
# About 79,000 compounds went through this panel and 15% of them were active in at least one assay; those are over-represented in the sample as a whole. Active and inactive are the calls of the source. Cut-off read from the data, not from the text of the source: active = growth inhibition above about 70%; inactive = the rest.
# Assay: NCI Yeast Anticancer Drug Screen. Data for the cln2 rad14 strain (AID 165);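 note: 0% = growth equal to vehicle treated cultures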
# Settings: S. cerevisiae cln2 rad14 strain, at 50.0 µM, hits give high values
# Experimental: Growth inhibition of yeast strains with defined genetic alterations is measured as a screen for potential anti-cancer activity. Selected strains with alterations in DNA damage repair or cell cycle control were exposed to compounds and growth inhibition was measured relative to vehicle treated controls. The strain used in this assay is cln2 rad14
row,Compound,growth inhibition
1,CCCCCCCCCCCCCCCCCC(=O)CCCCCCCCCCCCCCCCC,13.8% (inactive)
2,O/N=C/C(=Nc1cccc2ccccc12)NO,-10.3% (inactive)
3,CCOc1ccc(OCC)c(NC(=O)OC(C)C)c1,-27.5% (inactive)
4,CC1(C)N=C(N)N=C(N)N1c1cccc(CSc2ccccc2)c1,7.2% (inactive)
5,Cn1nc2c(c1-c1ccncc1)CCc1ccccc1-2,-3.55% (inactive)
6,CN1C/C(=C\c2ccc(C(=O)O)cc2)C(=O)/C(=C/c2ccc(C(=O)O)cc2)C1,20.9% (inactive)
7,Cc1ccn2c(=O)c(CCBr)c(C)nc2c1,13.8% (inactive)
8,COC(=O)NN(C(=O)OC)C12CCCC1N(C(=O)OC)N(C(=O)OC)c1c2ccc2ccccc12 (stereo not given),-4.9% (inactive)
9,COc1ccc(C2CC(c3ccccc3)=NN2c2ccccc2)cc1 (stereo not given),-7.55% (inactive)
10,CCCCCCSc1ccc([N+](=O)[O-])cc1[N+](=O)[O-],-6.8% (inactive)
11,O=C(Nc1ccccc1)C1C2C=CC(C2)C1C(=O)Nc1ccccc1 (stereo not given),-11.7% (inactive)
12,N#C/C(=C\N1CC(=O)NC1=S)C(=O)c1ccc2ccccc2c1,13.5% (inactive)
13,O=C1c2ccccc2C(=O)N1Cc1ccc(CN2C(=O)c3ccccc3C2=O)cc1,-12.2% (inactive)
14,CCOC(=O)/C=C/C1(CCOC(C)=O)CCCCC1,21% (inactive)
15,COc1c2c(cc3c1C(=O)Cc1ccc4c(c1CN(C)CC3)OCO4)OCO2,24.4% (inactive)
16,Nc1nc(N)c2nc(-c3ccc([N+](=O)[O-])cc3)c(Cl)nc2n1,-44.9% (inactive)
17,COc1ccc(C(=O)C/C(=N\N(C(=O)c2ccc(OC)cc2)c2ccccc2)c2ccc(OC)cc2)cc1,-21.1% (inactive)
18,Cn1c(=O)n(C2(C)CSC2)c2ccccc21,-3.95% (inactive)
19,COC(=O)[C@@H](CO)NC(=O)OC(C)(C)C,21.6% (inactive)
20,O=C(Oc1ccc2c(c1)CCN2C(=O)c1cc2c(cc1[N+](=O)[O-])OCO2)c1ccc2c(c1)OCO2,5.7% (inactive)

row,Compound,growth inhibition
1,c1ccc(SCCC(Sc2ccccc2)Sc2ccccc2)cc1,-13.8% (inactive)
2,Cc1ccccc1C(=O)OC1CCCC1,-19.4% (inactive)
3,Cc1ccccc1N=C(N)Nc1ccccc1,-43.3% (inactive)
4,CN(C)c1c(F)c(F)c(N=Nc2ccccc2)c(F)c1F,-3.15% (inactive)
5,O=C1CN(N2C(=O)CSC2C23CC4CC(CC(C4)C2)C3)C(=O)CN1c1ccccc1 (stereo not given),24.8% (inactive)
6,Cc1csc2nc3[nH]ncc3c(=O)n12,-9.85% (inactive)
7,O=S(=O)(N/N=C(/CC/C(=N\NS(=O)(=O)c1ccccc1)c1ccccc1)c1ccccc1)c1ccccc1,7.55% (inactive)
8,CC1(C)OC(=O)C(=Cc2ccc(-c3ccccc3[N+](=O)[O-])o2)C(=O)O1,23.6% (inactive)
9,c1ccc(C2CN3CCSC3=N2)cc1 (stereo not given),5.5% (inactive)
10,O=C(Nc1ccc(Cl)cc1)/C(Cc1cccc[n+]1[O-])=N\Nc1ccc([N+](=O)[O-])cc1[N+](=O)[O-],-7.15% (inactive)
11,CCCCn1c2nc(=O)n(C)c(=O)c-2cc2ccccc21,-25.4% (inactive)
12,CCC(CCN(C)C)(OC(C)=O)c1ccccc1 (stereo not given),11.7% (inactive)
13,Cc1ccc2ccccc2c1CP(=O)(O)O,-10.6% (inactive)
14,Cc1cccc(C(=O)c2ccc(C)cc2C)c1,6.75% (inactive)
15,Cc1ccc(S(=O)(=O)[N-]C2C(=O)c3ccccc3C(=O)C2[n+]2cccc(C(N)=O)c2)cc1 (stereo not given),4.55% (inactive)
16,Cc1c(F)c(N)c2c(=O)cc(-c3ccc(N)c(F)c3)oc2c1F,21.3% (inactive)
17,COc1cc2ccc(/C=C/C(=O)c3ccc4c(c3)OCO4)cc2cc1OC,22.4% (inactive)
18,CNC(=O)CCCCC(=O)NC,6.15% (inactive)
19,CCCCC(=O)NC1=CC(=O)c2ccccc2C1=O,29.6% (inactive)
20,CSc1ccc(C(=O)C[n+]2cc3ccccc3cc2C)cc1,-26.6% (inactive)
